Measured values as given in PubChem BioAssay AID504770 (ICCB-Longwood Screening Facility, Harvard Medical School, 2011).
“And” between values parts separate entries of the source, which are not always exact repeats. Identical values can stand only once. The campaign covered roughly 130,000 compounds. About 350 (0.27%) were called active. This is one part of a sample in which actives are shown more often than they occur. No stated cut-off is given here; in the data, active means z-score below about -2 (passing the limit was not always enough); inactive means the rest. The source holds several records for some structures; these can differ, active in one and inactive in another.

Assay: PubChem AID 504770
Details: E. coli YBA685 rctB-dependent plasmid, OD600 growth, 3 h; stronger effect = lower value

| SMILES | z-score |
| --- | --- |
| O=C1NCCCCC1NC(=S)Nc1ccccc1 (stereo not given) | -0.25 (inactive) |
| O=C(Nc1ccccc1)C1CCN(C(=O)c2cccs2)CC1 | 0.15 (inactive) |
| Cn1nc(SCC(=O)N2c3ccccc3CCc3ccccc32)sc1=S | -0.4 (inactive) |
| Cc1ccc(NC(=O)Cn2cc3c(n2)CCC(C)C3)c(Cl)c1 (stereo not given) | -0.6 (inactive) |
| CC1CC(C)CN(C(=O)COC(=O)c2cccnc2Nc2ccccc2F)C1 (stereo not given) | 0.1 (inactive) |
| O=C1Nc2ccccc2C1=Nc1cccc(C(F)(F)F)c1 | -1.05 (inactive) |
| CCC1(C)NC(=O)N(NC(=O)c2ccc(S(=O)(=O)N3CCCC3)cc2)C1=O (stereo not given) | 0.95 (inactive) |
| Cc1cccc(-n2nc(C)c3c(C)cc(=O)oc32)c1 | -3.15 (active) |
| O=c1c(/C=N\O)coc2ccc(F)cc12 | 1.15 (inactive) |
| CCOC(=O)C(Cc1ccccc1)C(=O)Nc1cccc(C)n1 (stereo not given) | -0.4 (inactive) |
| COC(=O)c1cc2occc2n1Cc1ccc(C)cc1 | 0.3 (inactive) |
| C[N+]1(CC(O)COc2ccccc2F)CCOCC1 (stereo not given) | 0.45 (inactive) |
| CNS(=O)(=O)c1ccc2[nH]c(=O)cc(C)c2c1 | 0.45 (inactive) |
| CC1CC(C)CN(c2nc3ccccc3c(=O)n2-c2ccc(Cl)cc2)C1 (stereo not given) | -1.35 (inactive) |
| CCOC(=O)/C(=C(/C)N1CCCC1)P(=S)(N1CCOCC1)N1CCOCC1 | -1.8 (inactive) |
| CCOC(=O)CN1C=NS(=O)(=O)c2ccccc21 | 0.4 (inactive) |
| CCCc1cc(=O)[nH]c2c1c(C)nn2-c1cccc(F)c1 | 2.25 (inactive) |
| CCNCC(=O)Nc1ccc(NC(C)=O)cc1 | 0.15 (inactive) |
| CO/N=C(/C(=O)N[C@@H]1C(=O)N2C(C(=O)O)=C(CSc3nc(=O)c(O)nn3C)CS[C@H]12)c1csc(N)n1 | -4.8 (active) and -2 (inactive) |
| C=CCN(C(=O)C1CCCC1)c1nc2c(s1)CCCC2 | -1.05 (inactive) |
| CC(OC(=O)C1CCN(C(=O)c2ccc(Cl)cc2)CC1)C(=O)NC1CC1 (stereo not given) | 1.3 (inactive) |
| COc1ccc(-c2ocnc2C(=O)O)cc1 | -0.1 (inactive) |

| SMILES | z-score |
| --- | --- |
| Cc1cc(C)c(C)c(OCC(=O)N(Cc2nc(-c3ccccc3)no2)C2CCCCC2)c1 | -0.5 (inactive) |
| COc1ccc(C2CC(=O)C3=C(C2)NC(=O)CC3c2ccc3c(c2)OCO3)cc1 (stereo not given) | 0.05 (inactive) |
| Cc1cccc(CC2(Cc3cccc(C)c3)C(=O)OC(C)(C)OC2=O)c1 | 0.1 (inactive) |
| NC(=O)CSc1ccccc1NC(=O)c1cc(-c2cccs2)nn1-c1ccccc1 | 3.15 (inactive) |
| CC1CCCCC1NC(=O)COC(=O)c1nc(Cl)ccc1Cl (stereo not given) | -0.55 (inactive) |
| COc1ccc(NS(=O)(=O)N(C)C)cn1 | 0.3 (inactive) |
| O=C(c1[nH]nc2c1CCc1ccccc1-2)N1CCCC1 | -0.15 (inactive) |
| Cc1oc2cc(O)ccc2c(=O)c1-c1nc2ccccc2[nH]1 | -0.6 (inactive) |
| O=C(CC(NCc1ccco1)C(=O)O)Nc1cccc(C(F)(F)F)c1 (stereo not given) | 1.45 (inactive) |
| CC(C)c1c(O)c2ccccc2[nH]c1=O | -0.4 (inactive) |
| CCc1ccc(C(=O)COC(=O)c2cccc(-n3cccc3)c2)s1 | 1.2 (inactive) |
| CCC(=O)N1CCc2cc(Br)cc(S(=O)(=O)NCCN3CCN(c4ccccc4F)CC3)c21 | -0.85 (inactive) |
| Cc1nn(CCCC(=O)NCCC2=CCCCC2)c(=O)c2nccn12 | 0.9 (inactive) |
| Cc1ccccc1Oc1ccc(S(=O)(=O)N2CC(C)OC(C)C2)cc1 (stereo not given) | 0.7 (inactive) |
| Cc1c(C(=O)NC2CCCCC2)sc2nc(-c3ccc(F)cc3)cn12 | 0.15 (inactive) |
| COc1ccc(/C=N/NC(=O)c2ccccc2)cc1OC | 0.85 (inactive) |
| CC1CC(C)CN(c2ncnc3scc(-c4ccccc4)c23)C1 (stereo not given) | -0.7 (inactive) |
| COC(=O)c1ccc(CNC(=O)C(C)Sc2ccccc2)cc1 (stereo not given) | -0.15 (inactive) |
| O=C(CCn1c(=O)oc2ccccc21)Sc1ccc(C(F)(F)F)cc1 | 0.8 (inactive) |
| CCCCSc1nnc2c(=O)[nH]c(=O)[nH]c2n1 | -1.6 (inactive) |
| c1ccc(CNCc2ccc3c(c2)OCO3)cc1 | -1.25 (inactive) |
| O=C(CCSc1nc(-c2ccco2)cc(C(F)(F)F)n1)N1CCCC1 | 0.85 (inactive) |

| SMILES | z-score |
| --- | --- |
| Clc1ccc2c(Sc3nncn3-c3ccccc3)ccnc2c1 | 0.2 (inactive) |
| Oc1c(Cl)cc(Cl)c(Cl)c1Cc1c(O)c(Cl)cc(Cl)c1Cl | -3.25 (active) |
| Cc1cc(C(=O)OCC(=O)N2C(C)CCCC2C)c2ccccc2n1 (stereo not given) | 0.05 (inactive) |
| CCCOc1ccc(C2C3=C(CCCC3=O)OC3=C2C(=O)CCC3)cc1 | -0.45 (inactive) |
| Cc1ccccc1NC(=O)NC(=O)CC#N | 0.45 (inactive) |
| O=C(NC1CCCC1)c1cc(-c2ccc(Br)cc2)on1 | -2.5 (active) |
| CS(=O)(=O)Nc1ccccc1C(=O)OCC(=O)NC1CC1 | -0.75 (inactive) |
| O=C(Cn1c(=O)oc2cc(S(=O)(=O)NCc3ccccc3)ccc21)NC1CCCC1 | 2.3 (inactive) |
| Cc1ccc(Cn2ccsc2=NC(=O)COC(=O)Cn2c(C)csc2=O)cc1 | -3.3 (active) |
| COc1ccc(NC(=O)C(=S)N2CCCCC2)cc1 | -0.45 (inactive) |
| CC1Cc2cc(S(=O)(=O)NCCC(=O)Nc3ccc(F)cc3F)ccc2N1C(=O)C1CC1 (stereo not given) | -0.8 (inactive) |
| CCS(=O)(=O)c1ccc2c(c1)N1CCS(=O)(=O)N=C1O2 | 0.9 (inactive) |
| Cc1c(CCN)sc2nc(-c3ccc(Cl)cc3)nn12 | 0.25 (inactive) |
| O=C1NN(c2ccc(Cl)c(Cl)c2)C(=O)/C1=C\C=C\c1ccccc1 | 0.25 (inactive) |
| COc1cc(/C=C2/C(=O)Nc3cc(Cl)ccc32)cc(OC)c1O | 0.9 (inactive) |
| O=C(CCS(=O)(=O)c1cc(Br)cc2c1N(C(=O)C1CC1)CC2)NCc1ccc(F)cc1 | -0.8 (inactive) |
| CCCN1CCC(NC(=S)Nc2ccc3c(c2)OCO3)CC1 | 1.7 (inactive) |
| CCOc1ccc(NCc2nc3ccccc3n2C)cc1 | 0.75 (inactive) |
| C=CCNc1nc(OC)nc(OC)n1 | 0.15 (inactive) |
| O=S1(=O)CC(S(=O)(=O)c2ccccc2)C(S(=O)(=O)c2ccccc2)C1 (stereo not given) | 1.15 (inactive) |
| COCCn1c(C)cc(C(=O)COC(=O)Cn2c(C)csc2=O)c1C | -0.2 (inactive) |
